About 83,000 compounds went through this panel and 20% of them were active in at least one assay; those are over-represented in the sample as a whole.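 Cell lines were cultured in 96-well plates, exposed to a single compound concentration, and assessed for percent growth 48 hours later.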 Values without a mark were called inactive. Active and inactive are the calls of the source. The calls were made as follows: active = growth percent below 10; inactive = the rest.
Tests used:
Assay in all cases: NCI-60 one-dose screen, 48 h (100 = growth as untreated, 0 = no growth, -100 = all killed)
Conditions in all cases: 10 µM unless noted
SK-MEL-2 melanoma = tested on: SK-MEL-2 melanoma
EKVX NSCLC = tested on: EKVX NSCLC
SN12C renal = tested on: SN12C renal
UO-31 renal = tested on: UO-31 renal
TK-10 renal = tested on: TK-10 renal
ACHN renal = tested on: ACHN renal
CAKI-1 renal = tested on: CAKI-1 renal
A498 renal = tested on: A498 renal
MOLT-4 leukemia = tested on: MOLT-4 leukemia
CCRF-CEM leukemia = tested on: CCRF-CEM leukemia

**Q.** With O=C(NCc1cn(Cc2cccc(Oc3ccccc3)c2)nn1)c1cccnc1NCc1ccc(Cl)cc1 as the molecule, how does the growth (SK-MEL-2 melanoma) read?
**A.** Its growth is 13.9%.

**Q.** What about the growth (EKVX NSCLC) of the same molecule?
**A.** Its growth is 30.7%.

**Q.** And the growth (SN12C renal)?
**A.** The growth was 40.9%.

**Q.** What about the growth (UO-31 renal) of the same molecule?
**A.** The growth was 30.5%.

**Q.** And the growth (TK-10 renal)?
**A.** Its growth is 62.2%.

**Q.** And the growth (ACHN renal)?
**A.** Its growth is 41.9%.

**Q.** And the growth (CAKI-1 renal)?
**A.** The growth was 32.2%.

**Q.** And the growth (A498 renal)?
**A.** Its growth is -4.32% (active).

**Q.** And the growth (MOLT-4 leukemia)?
**A.** The growth was 14.6%.

**Q.** What does the source list for O=C(NCCN1CCC(O)CC1)c1cc2c(o1)C(=O)c1ccccc1C2=O?
**A.** growth (SK-MEL-2 melanoma): -66.1% (active); growth (EKVX NSCLC): -76.8% (active); growth (SN12C renal): -88.1% (active); growth (UO-31 renal): -98.9% (active); growth (TK-10 renal): -91.8% (active); growth (ACHN renal): -89.2% (active); growth (CAKI-1 renal): -97.1% (active); growth (CCRF-CEM leukemia): 2.16% (active); growth (MOLT-4 leukemia): -4.13% (active)

**Q.** How did the growth (SK-MEL-2 melanoma) turn out when C=CCOc1cccc(/C=C2\SC(=Nc3ccc(O)cc3)NC2=O)c1 was run?
**A.** The growth was 40.6%.

**Q.** What about the growth (EKVX NSCLC) of the same molecule?
**A.** Its growth is 28.8%.

**Q.** What about the growth (SN12C renal) of the same molecule?
**A.** The growth was 14.9%.

**Q.** What about the growth (UO-31 renal) of the same molecule?
**A.** The growth was 20.7%.

**Q.** What about the growth (TK-10 renal) of the same molecule?
**A.** The growth was 67.7%.

**Q.** And the growth (ACHN renal)?
**A.** The growth was 24.3%.

**Q.** What about the growth (CAKI-1 renal) of the same molecule?
**A.** The growth was 24.4%.

**Q.** What about the growth (CCRF-CEM leukemia) of the same molecule?
**A.** Its growth is 4.85% (active).

**Q.** What about the growth (MOLT-4 leukemia) of the same molecule?
**A.** The growth was 13.4%.

**Q.** What does the source list for COc1cc(C2CC(=O)Nc3n[nH]c(-c4ccccc4)c32)cc(OC)c1OC (centres undefined)?
**A.** growth (SK-MEL-2 melanoma): 59.8%; growth (EKVX NSCLC): 78.2%; growth (SN12C renal): 84.2%; growth (UO-31 renal): 87.1%; growth (TK-10 renal): 97.7%; growth (ACHN renal): 104%; growth (CAKI-1 renal): 92%; growth (CCRF-CEM leukemia): 70.2%; growth (MOLT-4 leukemia): 54%

**Q.** COc1ccc(-c2cc(-c3ccc(Nc4nc(Nc5ccccc5)nc(Nc5ccc(Cl)cc5)n4)cc3)nc(N)n2)cc1 was tested. Which growth (SK-MEL-2 melanoma) did it give?
**A.** Its growth is 70.7%.

**Q.** What about the growth (EKVX NSCLC) of the same molecule?
**A.** Its growth is 58.8%.

**Q.** And the growth (SN12C renal)?
**A.** The growth was 75%.

**Q.** What about the growth (UO-31 renal) of the same molecule?
**A.** The growth was 69%.

**Q.** What about the growth (TK-10 renal) of the same molecule?
**A.** Its growth is 98%.

**Q.** And the growth (ACHN renal)?
**A.** Its growth is 74.6%.

**Q.** And the growth (CAKI-1 renal)?
**A.** Its growth is 75.8%.

**Q.** What about the growth (CCRF-CEM leukemia) of the same molecule?
**A.** Its growth is 27.1%.

**Q.** What about the growth (MOLT-4 leukemia) of the same molecule?
**A.** Its growth is 28.6%.

**Q.** What does the source list for C[C@@H](C[C@H](CCOCc1cccnc1)c1ccccc1)c1cc2ccccc2o1?
**A.** growth (SK-MEL-2 melanoma): 89.7%; growth (EKVX NSCLC): 94.2%; growth (SN12C renal): 95.1%; growth (UO-31 renal): 75.9%; growth (TK-10 renal): 95.3%; growth (ACHN renal): 93.1%; growth (CAKI-1 renal): 77.6%; growth (A498 renal): 101%; growth (MOLT-4 leukemia): 84.1%

**Q.** For CCOC(=O)c1c2c(c(C)n1C)-c1nn(Cc3ccc(OC)cc3)cc1CC2, which growth (SK-MEL-2 melanoma) is on record?
**A.** Its growth is 111%.

**Q.** And the growth (EKVX NSCLC)?
**A.** The growth was 79.6%.

**Q.** And the growth (SN12C renal)?
**A.** Its growth is 92.5%.

**Q.** What about the growth (UO-31 renal) of the same molecule?
**A.** Its growth is 91.3%.

**Q.** And the growth (TK-10 renal)?
**A.** The growth was 206%.

**Q.** And the growth (ACHN renal)?
**A.** Its growth is 91.9%.

**Q.** And the growth (CAKI-1 renal)?
**A.** The growth was 85.2%.

**Q.** And the growth (A498 renal)?
**A.** Its growth is 98.7%.

**Q.** And the growth (MOLT-4 leukemia)?
**A.** Its growth is 69.4%.

**Q.** CC1(C)CC(=O)c2c(ccc(C(=O)C[C@H](N)CO)c2N)O1 was tested. Which growth (SK-MEL-2 melanoma) did it give?
**A.** Its growth is 36.8%.

**Q.** What about the growth (EKVX NSCLC) of the same molecule?
**A.** Its growth is 80%.

**Q.** What about the growth (SN12C renal) of the same molecule?
**A.** The growth was 32.6%.

**Q.** And the growth (UO-31 renal)?
**A.** The growth was 43.4%.

**Q.** What about the growth (TK-10 renal) of the same molecule?
**A.** The growth was 79.4%.

**Q.** And the growth (ACHN renal)?
**A.** The growth was 46.2%.

**Q.** And the growth (CAKI-1 renal)?
**A.** The growth was 20.3%.

**Q.** And the growth (A498 renal)?
**A.** Its growth is -16.8% (active).

**Q.** What about the growth (MOLT-4 leukemia) of the same molecule?
**A.** The growth was 38.5%.

**Q.** Nc1c(-c2nc3ccccc3c(=O)[nH]2)nnn1-c1ccc(Cl)cc1 was tested. Which growth (SK-MEL-2 melanoma) did it give?
**A.** The growth was 96.3%.

**Q.** And the growth (EKVX NSCLC)?
**A.** The growth was 103%.

**Q.** And the growth (SN12C renal)?
**A.** Its growth is 95.4%.

**Q.** What about the growth (UO-31 renal) of the same molecule?
**A.** The growth was 48%.

**Q.** And the growth (TK-10 renal)?
**A.** The growth was 72.6%.

**Q.** And the growth (ACHN renal)?
**A.** Its growth is 87%.

**Q.** What about the growth (CAKI-1 renal) of the same molecule?
**A.** Its growth is 70.2%.

**Q.** And the growth (A498 renal)?
**A.** The growth was 57.4%.

**Q.** What about the growth (MOLT-4 leukemia) of the same molecule?
**A.** Its growth is 87.7%.

**Q.** What does the source list for COc1ccc(OC)c(/C=C2\COc3ccc(O)c(O)c3C2=O)c1?
**A.** growth (SK-MEL-2 melanoma): 76.6%; growth (EKVX NSCLC): 57.9%; growth (SN12C renal): -4.71% (active); growth (UO-31 renal): -25.8% (active); growth (TK-10 renal): 41.5%; growth (ACHN renal): 19.6%; growth (CAKI-1 renal): 31.2%; growth (A498 renal): 107%; growth (MOLT-4 leukemia): 4.32% (active)

**Q.** Which results are given for CCCCOc1nc2ccc(Cl)cc2cc1/C=C/C(=O)/C=C1/CC(c2cc3cc(Cl)ccc3nc2OCCCC)Nc2ccccc2N1 (centres undefined)?
**A.** growth (SK-MEL-2 melanoma): 102%; growth (EKVX NSCLC): 78.6%; growth (SN12C renal): 91.8%; growth (UO-31 renal): 77.4%; growth (TK-10 renal): 113%; growth (ACHN renal): 92.7%; growth (CAKI-1 renal): 81.9%; growth (CCRF-CEM leukemia): 101%

**Q.** What does the source list for Cc1cc(-c2ccc(N(C)C)cc2)c2sc(=O)[nH]c2n1?
**A.** growth (SK-MEL-2 melanoma): 56%; growth (EKVX NSCLC): 77.5%; growth (SN12C renal): 76.7%; growth (UO-31 renal): 55.3%; growth (TK-10 renal): 97.7%; growth (ACHN renal): 83.2%; growth (CAKI-1 renal): 46.9%; growth (CCRF-CEM leukemia): 60%; growth (MOLT-4 leukemia): 63.2%

**Q.** What does the source list for CN1CCN(c2ccc3nc(/N=C/c4ccc5sc(-c6ccc([N+](=O)[O-])cc6)nc5c4)sc3c2)CC1?
**A.** growth (SK-MEL-2 melanoma): 111%; growth (EKVX NSCLC): 97.7%; growth (SN12C renal): 104%; growth (UO-31 renal): 92.2%; growth (TK-10 renal): 101%; growth (ACHN renal): 108%; growth (CAKI-1 renal): 108%; growth (CCRF-CEM leukemia): 101%

**Q.** Which growth (SK-MEL-2 melanoma) does the source give for Cc1ccc(/C=C(\C#N)n2nnc3cc(Cl)c(Cl)cc32)cc1 here?
**A.** Its growth is 26%.

**Q.** And the growth (EKVX NSCLC)?
**A.** Its growth is 36.5%.

**Q.** And the growth (SN12C renal)?
**A.** The growth was 19.5%.

**Q.** What about the growth (UO-31 renal) of the same molecule?
**A.** Its growth is 0.755% (active).

**Q.** And the growth (TK-10 renal)?
**A.** Its growth is 44.6%.

**Q.** And the growth (ACHN renal)?
**A.** The growth was 25.7%.

**Q.** What about the growth (CAKI-1 renal) of the same molecule?
**A.** The growth was 22.2%.

**Q.** And the growth (CCRF-CEM leukemia)?
**A.** The growth was 9.85% (active).

**Q.** What about the growth (MOLT-4 leukemia) of the same molecule?
**A.** Its growth is 9.51% (active).

Source: PubChem BioAssay (NCI)
